Results reported in the supplement of paper PMC6555819.

Tests used:
Assay in all cases: PBM binding z-score (relative to random genomic background probes); higher = stronger binding; sequences stand for … in GC…GCGATTGACAGCGTAGAATGAAGG
[1] = test system: FXR:RXRa (NR concentration 270 nM, RXRa partner concentration 90 nM)
Outline: (§1)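 Ligand-free nuclear receptor dimers were applied to custom Agilent 4×180K protein-binding microarrays whose double-stranded probes carried direct-repeat seeds, single-nucleotide variants, half-site ablations and random human genomic background sequences in 34-nt variable regions. Incubation lasted 1 h. Binding z-scores were computed against the random background probes from regression-normalized fluorescence.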

[2] = test system: LXRa:RXRa (NR concentration 270 nM, RXRa partner concentration 90 nM)
Outline: as §1

[3] = test system: LXRa homodimer (NR concentration 270 nM)
Outline: as §1

[4] = test system: LXRb:RXRa (NR concentration 270 nM, RXRa partner concentration 90 nM)
Outline: as §1

[5] = test system: LXRb homodimer (NR concentration 270 nM)
Outline: as §1

[6] = test system: PPARa:RXRa (NR concentration 270 nM, RXRa partner concentration 90 nM)
Outline: as §1

[7] = test system: PPARg:RXRa (NR concentration 180 nM, RXRa partner concentration 90 nM)
Outline: as §1

[8] = test system: PPARg:RXRa 270nM:90nM, anti-RXR (NR concentration 270 nM, RXRa partner concentration 90 nM)
Outline: as §1

[9] = test system: PPARg:RXRa 30nM:10nM, anti-RXR (NR concentration 30 nM, RXRa partner concentration 10 nM)
Outline: as §1

[10] = test system: PPARg:RXRa 90nM:30nM, anti-RXR (NR concentration 90 nM, RXRa partner concentration 30 nM)
Outline: as §1

[11] = test system: PPARg:RXRa DBDmut IVT, anti-RXR (DBD mutation: RXRa K156A/R161A, NR concentration 270 nM, RXRa partner concentration 90 nM)
Outline: as §1

[12] = test system: PPARg:RXRa IVT, anti-PPARg (NR concentration 270 nM, RXRa partner concentration 90 nM)
Outline: as §1

[13] = test system: PPARg DBDmut:RXRa IVT, anti-PPARg (DBD mutation: PPARg1 K132A/R137A, NR concentration 270 nM, RXRa partner concentration 90 nM)
Outline: as §1

[14] = test system: PPARg DBDmut IVT, anti-PPARg (DBD mutation: PPARg1 K132A/R137A, NR concentration 270 nM)
Outline: as §1

[15] = test system: PPARg homodimer (NR concentration 180 nM)
Outline: as §1

[16] = test system: PXR:RXRa (NR concentration 270 nM, RXRa partner concentration 90 nM)
Outline: as §1

[17] = test system: PXR homodimer (NR concentration 270 nM)
Outline: as §1

[18] = test system: RARa:RXR (NR concentration 270 nM, RXRa partner concentration 90 nM)
Outline: as §1

[19] = test system: RARa homodimer (NR concentration 270 nM)
Outline: as §1

[20] = test system: RARb:RXRa (NR concentration 270 nM, RXRa partner concentration 90 nM)
Outline: as §1

Sequence	PBM binding z-score [1]	PBM binding z-score [2]	PBM binding z-score [3]	PBM binding z-score [4]	PBM binding z-score [5]	PBM binding z-score [6]	PBM binding z-score [7]	PBM binding z-score [8]	PBM binding z-score [9]	PBM binding z-score [10]	PBM binding z-score [11]	PBM binding z-score [12]	PBM binding z-score [13]	PBM binding z-score [14]	PBM binding z-score [15]	PBM binding z-score [16]	PBM binding z-score [17]	PBM binding z-score [18]	PBM binding z-score [19]	PBM binding z-score [20]
CCTAGTTGGTCAGGAGGTCACACATCGGATATGA	3.47	3.35	2.05	3.2	0.972	4.03	3.29	3.64	1.24	2.91	1.56	3.61	1.34	0.678	3.07	4.1	1.36	4.37	1.58	3.71
AGTCAAAGTTCATCTAGGTAACCTAAGATATGCT	6.25	6.2	6.02	4.02	2	4.99	6.33	6.35	3.52	5.54	0.989	3.71	1.38	1.29	3.22	5.34	6.67	3.84	1.21	4.88
ACTATTAGTTGACTTAGGCCAACCGATACGACGC	0.313	0.281	0.278	0.209	1.1	0.0554	1.05	0.478	0.505	0.622	0.581	0.623	1.41	1.22	1.1	0.168	0.397	0.152	0.685	0.896
GCTGGGAGGACAAGGTCAGAGCTTTGTCCGTAGA	1.59	1.84	-0.27	1.45	-0.657	2.47	0.399	1.28	-0.497	0.699	0.282	0.836	-1.6	-1.38	1.02	1.89	-0.0131	2.62	-0.22	3.41
ATCTCTACGTAAGACTCAGTTCAGTGAAGAACGC	0.165	0.16	0.552	0.484	0.986	0.0277	0.265	0.146	0.213	0.131	-0.086	0.118	0.872	1.57	0.776	1.09	1.22	0.208	0.199	0.279
CCAGACAGGTGACAGGTAACTCAGTCTGGTACGC	-0.312	-0.0899	-0.169	-0.0936	-0.582	0.79	1.37	1.4	0.0561	0.74	1.77	1.46	-0.216	-0.746	0.536	-0.209	0.203	0.0624	0.656	0.724
TCATATAGGTAATACAGGTGAAAGGCGGCATCTA	1.01	1.22	0.706	0.93	0.000841	2.25	2.3	3.69	4.62	4.1	4.33	3.42	1.73	1.03	1.29	1.04	0.592	1.33	1.69	0.697
ACAGTCAGGTGATGAAGGTAACTCAGGCTATCAT	0.11	-0.185	-0.351	-0.331	-0.338	0.116	0.349	-0.0826	0.0143	-0.0221	0.347	0.415	0.348	0.294	0.022	-0.36	-0.211	0.136	-0.284	0.503
GCTCCTAGGTCAACTGATGGTCAGCTAAAGCTCG	4.73	3.62	0.561	3.01	0.879	4.1	2.53	3.46	1.21	2.51	4.98	3.97	-0.903	0.266	2.06	2.28	-0.577	3.53	-0.186	4.35
AGAAAGAGGTTATACGTAGATCAGGGAAGAAAGT	3.01	2.51	0.203	2.19	0.538	3.37	1.84	1.7	0.807	1.23	1.97	1.35	0.646	0.799	0.915	1.54	0.627	2.07	1.16	2.08
CCTCGGAGGACAACAGGAGATCAGAGCTGCCAGA	-0.269	-0.36	-0.193	-0.853	-1.12	-0.626	0.424	-0.794	-0.377	-0.822	-0.232	-0.63	-1.13	-1.73	-0.0101	-0.68	-0.412	-0.621	-0.0651	0.694
ATATGTAGGTTATCGGGTCTTTCAGTTTGCGCAT	0.832	1.52	1.05	1.64	1.21	3.2	5.24	4.68	2.04	3.97	7.73	6.72	2.3	2.32	2.02	1.2	1.43	1.07	1.78	1.3
TAGCCTGGGTCATGGGCCAGTATACCACGCGAAC	3.85	2.34	-0.426	2.04	-0.671	4.14	4.11	3.94	1.09	2.53	0.288	3.03	0.752	-1.17	1.52	1.73	-0.609	2.83	-0.797	3.26
ATCGAAAGGTCGGCGAGGTGAGTATACACCGTTT	3.23	2.52	-0.167	1.9	0.199	3.76	1.57	2.25	0.34	1.11	-0.166	1.39	0.74	0.0118	0.989	2.25	-0.157	2.77	-0.0319	3.5
CCTATTAGTTTACCATAAGGGCAACCGAAGCTCG	0.454	0.693	0.603	0.679	0.527	0.641	0.273	0.684	0.33	0.455	0.246	0.459	0.256	1.25	1.47	0.681	1.08	0.819	1.51	1.6
CAGCGTAGGTCAGGGCCAGTATAGGAGGAACGTT	1.79	1.23	-0.344	0.759	-1.03	2.46	0.896	0.918	-0.272	0.0961	0.838	1.03	-0.58	-1.66	0.304	0.605	-0.644	1.04	0.00652	3.43
TCTATTAGTTGATTAGGGCAACCGCAACAGCGGA	0.86	0.405	0.129	0.329	0.245	1.06	0.368	1.95	3.34	2.72	2.2	1.59	0.83	0.659	0.498	0.281	0.274	0.408	0.676	0.729
